Rows were chosen to be rich in hits. Some 1.3% of all compounds tested hit in one or more screens of this group.
PREPL inhibitor: PREPL enzyme inhibitors, primary screen, biochemical, fluorescence polarization; Prolyl endopeptidase-like (Homo sapiens), Q4J6C6; recombinant PREPL, fluorescence polarization activity-based probe; inhibition, % at 5.96 µM; hit rate 0.68% among 320,000; in the data active = inhibition above about 43%;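 also: 0% = enzyme with DMSO and 100% = wells lacking enzyme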
LYPLA2 counter: LYPLA2 inhibitors, primary screen, counter-screen for PME1 inhibitor project, biochemical, fluorescence polarization, FP-Rh probe ABPP. AID 2177, 2009. hit rate 0.38% among 320,000. Acyl-protein thioesterase 2 (Homo sapiens), O95372. inhibition, % at 5.9 µM. recombinant LYPLA2;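 active = inhibition above the screen-wide mean plus 3 SD, limit set per campaign, cut at about 26% in these data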;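 also: 0% = LYPLA2 with DMSO and 100% = wells lacking LYPLA2 enzyme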
Target sequence (O95372 whole entry, looked up): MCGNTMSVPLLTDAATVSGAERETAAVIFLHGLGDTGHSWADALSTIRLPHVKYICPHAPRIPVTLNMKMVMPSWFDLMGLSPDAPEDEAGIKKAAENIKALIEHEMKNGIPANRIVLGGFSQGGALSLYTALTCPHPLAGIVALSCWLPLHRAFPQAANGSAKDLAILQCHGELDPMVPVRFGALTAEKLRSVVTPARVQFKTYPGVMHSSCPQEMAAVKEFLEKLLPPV
ZTA counter: blocks Epstein-Barr virus ZTA, an EBNA-1 counter-screen; P03206; ZTA-DNA binding, fluorescence polarization; inhibition, % at 11 µM; hit rate 0.15% among 320,000; in the data active = inhibition above about 33%
Target sequence (P03206 whole entry, looked up): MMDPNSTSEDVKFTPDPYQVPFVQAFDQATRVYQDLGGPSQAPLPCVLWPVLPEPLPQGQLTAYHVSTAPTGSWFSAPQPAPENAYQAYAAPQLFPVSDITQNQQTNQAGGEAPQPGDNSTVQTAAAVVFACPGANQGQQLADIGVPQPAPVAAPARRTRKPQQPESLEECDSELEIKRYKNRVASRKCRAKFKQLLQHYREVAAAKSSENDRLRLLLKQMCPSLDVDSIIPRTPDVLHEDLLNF
EBNA-1 inh: EBNA-1 DNA-binding inhibitors, primary screen, biochemical, fluorescence polarization | AID 1950, 2009 | hit rate 0.34% among 300,000 | inhibition, % at 14.8 µM; in the data active = inhibition above about 28%
LYPLA1 inh: LYPLA1 inhibitors, primary screen, counter-screen for PME1 inhibitor project, biochemical, fluorescence polarization, FP-Rh probe ABPP; Acyl-protein thioesterase 1 (Homo sapiens), O75608; recombinant LYPLA1; inhibition, % at 5.9 µM; hit rate 0.16% among 320,000;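 active = inhibition above the mean of all tested compounds plus 3 SD, set per campaign, cut at about 14% in these data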;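 also: inhibitors block serine hydrolase probe labeling of LYPLA1 so polarization falls; 0% = enzyme with DMSO and 100% = wells lacking LYPLA1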
Zta DNA confirm: EBV Zta binding to ZRE DNA, inhibitors, confirmation, biochemical, fluorescence polarization, triplicate. AID 2361, 2010. inhibition, % at 11.1 µM. shares compounds with ZTA counter. hit rate 30% among 320;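 active = mean inhibition across triplicate runs above the hit threshold derived for the original primary screen, cut at about 33% in these data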;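 also: 0% = Zta with DMSO and 100% = wells lacking Zta protein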
EBNA1 counter: EBNA-1 DNA-binding inhibition, counter-screen for ZTA inhibitor project, biochemical, fluorescence polarization. shares compounds with ZTA counter. inhibition, % at 14.8 µM. 320 tested, under 10 active; call rule not given here
* hit, by the source's call; . = no result given.

SMILES	PREPL inhibitor	LYPLA2 counter	ZTA counter	EBNA-1 inh	LYPLA1 inh	Zta DNA confirm	EBNA1 counter
O=C(CN1C(=O)/C(=C/c2ccco2)SC1=S)Nc1ccc(O)c(C(=O)O)c1	-2	-13	7	-9	-4	.	.
C#CCOCCOCCOCCNc1nc(N2CCN(C(=O)CCCCCCCCCCNC(=O)[C@H]([C@@H](C)CC)n3cc(CCCCN=C(N)N)nn3)CC2)nc(N2CCN(C(=O)CCCCCCCCCCNC(=O)[C@@H]([C@H](C)O)n3cc(C)nn3)CC2)n1	38	5	68*	4	-10	61*	1
CC1=NN(c2cccc(C(=O)O)c2)C(=O)/C1=C\C=C\c1ccco1	8	-4	70*	13	1	67*	5
O=C(Nc1cccc(F)c1)Nc1ccnn1C1CCN(C(=O)c2cscn2)CC1	5	-4	9	6	-1	.	.
O=C(CN1C(=O)/C(=C/c2ccco2)SC1=S)Nc1ccc(C(=O)O)c(O)c1	-2	-26	57*	12	-11	19	-5
CC(=O)NC(=S)Nc1cccc2c(C)cc(C)nc12	18	4	2	6	0	.	.
COc1ccc(NC(=O)CCN2CCCC(C)C2)cc1 (stereo not drawn)	4	2	52*	5	0	1	-10
COc1cc(/C=C2\S/C(=N/S(=O)(=O)Cc3ccccc3)NC2=O)c([N+](=O)[O-])cc1OC	4	7	39*	13	0	8	11
O=C(/C=C/c1ccco1)NC(=S)Nc1ccc(C(=O)O)cc1	5	-2	54*	-11	-4	38*	1
CC(C)(C)OC(=O)N1CCC(Cc2cc(-c3ccc(Cl)cc3)no2)(C(=O)O)CC1	-4	2	12	8	1	.	.
C#CCOCCOCCOCCNc1nc(N2CCN(C(=O)CCCCCCCCCCNC(=O)[C@@H](CCSC)n3cc(CCO)nn3)CC2)nc(N2CCN(C(=O)CCCCCCCCCCNC(=O)[C@H](CCCN=C(N)N)n3cc(C[C@@H](C)CC)nn3)CC2)n1	37	-72	141*	12	-42	62*	-2
CC(=O)C1=C(C)NC(SCSc2ccccc2)=C(C#N)C1c1cccnc1 (stereo not drawn)	17	2	-12	-8	-1	.	.
Cn1c(CNc2ccc(Cl)cc2)nc2ccccc21	16	-3	-14	-13	-2	.	.
CCOC(=O)c1cc2c(C)n(-c3ccc(N(C)C)cc3)c(C)c2cc(C(=O)OCC)c1=O	-3	8	160*	-6	2	6	-1
O=C(Nc1cc2c3c(c1)CC(=O)N3CCC2)C1CCCCC1	3	-3	-1	-5	0	.	.
O=C(COc1ccc(S(=O)(=O)NC2CCCCC2)cc1Cl)NCC1CCCO1 (stereo not drawn)	-1	7	152*	4	1	12	0
O=C(O)c1ccc2c(c1)C(=O)/C(=C\c1ccco1)C2=O	6	7	62*	-4	-1	63*	9
COc1cc(NC(=O)c2csc(N)n2)cc(C(=O)Nc2cccc(C(F)(F)F)c2)c1	6	-42	41*	7	-26	6	-4
COc1cc(SC)ccc1C(=O)OCC(=O)N1CCCC1	-4	1	9	-4	4	.	.
Nc1nc(Nc2ccccc2F)sc1C(=O)c1ccccc1	12	-5	52*	-8	-2	6	-6
C#CCOCCOCCOCCNc1nc(N2CCN(C(=O)CCCCCCCCCCNC(=O)[C@@H](CCSC)n3cc(CCO)nn3)CC2)nc(N2CCN(C(=O)CCCCCCCCCCNC(=O)[C@@H]([C@H](C)O)n3cc(C)nn3)CC2)n1	9	-31	6	4	-20	.	.
C[C@H]1CCC(=O)N([C@H](COc2ccccc2)Cc2ccccc2)CC1	1	1	40*	14	3	4	3
Cc1cccc(NC(=O)CCNC(=O)c2ccco2)c1	-4	-2	44*	3	1	4	-9
CCCCNC(=S)N1CCN(C(c2ccccc2)c2ccccc2)CC1	1	-2	43*	9	-6	12	10
COc1cccc(C(=O)N2CCC(n3nccc3NC(=O)CCOc3ccccc3)CC2)c1	12	7	4	8	1	.	.
SMILES	PREPL inhibitor	LYPLA2 counter	ZTA counter	EBNA-1 inh	LYPLA1 inh	Zta DNA confirm	EBNA1 counter
Cc1ccc2c(C)c(C(=O)N3CCCCC3CO)oc2c1C (stereo not drawn)	7	21	15	3	1	.	.
O=C(O)CCNC(=O)CCCn1nnc2ccccc2c1=O	11	-1	1	-6	0	.	.
CSc1ncccc1C(=O)NC1CCCc2c1cnn2-c1ccc(C)c(C)c1 (stereo not drawn)	5	3	-16	-4	1	.	.
O=c1[nH]c(Nc2ccccc2)cc2cc(Br)ccc12	25	6	41*	-6	-3	2	-5
COC(=O)c1ccc(NC(=O)N(c2ccccc2)c2ccccc2)cc1	6	6	22	14	-6	.	.
O=C(O)CC(NC(=O)CCc1ccccc1)c1ccc(Cl)cc1 (stereo not drawn)	3	0	62*	11	-2	-1	-5
O=C(CSc1ncnc2scc(-c3ccccc3)c12)N1CCN(Cc2ccc3c(c2)OCO3)CC1	9	-1	59*	14	-5	160*	72*
COc1cccc(-n2cc(C(=O)NC(C)C)c3ccccc3c2=O)c1	3	-1	155*	-7	0	4	3
C[C@@H]1COC(=O)[C@H](Cc2ccc(F)cc2)C/C=C\C[C@@H](CC(=O)NCCO)C(=O)N1	18	.	.	.	.	.	.
CCOc1cc(/C=C2/C(=O)ON=C2C)ccc1OCc1ccc(F)cc1	19	-1	35*	-4	-4	4	0
CC(=O)c1cccc(NC(=O)c2ccc3c(c2)C(=O)N(Cc2cccnc2)C3=O)c1	3	15	-5	1	1	.	.
C/C=C\C=C\C(=O)N1CC2(CC(c3cccc(NC(=O)CC)c3)=NO2)C[C@H]1C(N)=O (stereo partly drawn)	-6	-4	35*	6	-4	9	5
NC1=NC[C@H](c2ccccc2)N1CCCCC1CCCCC1	-4	0	33*	6	-2	2	-13
C#CCOCCOCCOCCNc1nc(N2CCN(C(=O)CCCCCCCCCCNC(=O)[C@@H](CCC(=O)O)n3cc(CCCCCN)nn3)CC2)nc(N2CCN(C(=O)CCCCCCCCCCNC(=O)[C@H](CCCCN)n3cc(C[C@@H](C)CC)nn3)CC2)n1	31	-1	54*	-2	-1	-12	-3
O=C(C[C@@H]1C/C=C\C[C@H](Cc2ccc(F)cc2)C(=O)OC[C@H]2CCCN2C1=O)NCCO	35	.	.	.	.	.	.
O=C(CC1C(=O)NCCN1Cc1ccccc1C(F)(F)F)NC1CCCCC1 (stereo not drawn)	13	-10	-9	-2	-9	.	.
C#CCOCCOCCOCCNc1nc(N2CCN(C(=O)CCCCCCCCCCNC(=O)[C@H](CCCCN)n3cc(C[C@@H](C)CC)nn3)CC2)nc(N2CCN(C(=O)CCCCCCCCCCNC(=O)[C@@H]([C@H](C)O)n3cc(C)nn3)CC2)n1	35	-6	50*	-1	-5	33	-8
CCC(C)C(=O)OCC1(c2ccc(C)cc2OC(=O)C(C)C)CO1 (stereo not drawn)	18	6	5	3	2	.	.
CC1(C)Cc2c(sc(NC(=O)COc3cccc4ccccc34)c2C#N)C(C)(C)N1	20	0	48*	5	-6	51*	-5
